Values joined by “and” are separate entries in the source; they are usually repeats but may differ in a detail not shown here. Equal entries are not always repeated. This is part of a sample that, as a whole, favours compounds with a hit. Of some 83,000 tested, about 20% had one in any assay.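 In brief: 96-well plates, 48 h treatment, single concentration, percent growth endpoint.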 Unmarked numbers belong to inactive results. Active and inactive are the calls of the source. How the source made its calls: active means growth percent below 10; inactive means the rest.
What follows are compounds tested on LOX IMVI melanoma (assay: NCI-60 one-dose screen, 48 h (100 = growth as untreated, 0 = no growth, -100 = all killed)). Conditions: 10 µM unless noted.

Row | Structure (SMILES) | growth
1 | COc1ccc(NC(=O)N/N=C/c2c[nH]c3ccccc23)cc1 | 28%
2 | CCC(=O)c1cc(C(=O)OC)c2ccc3c4ccccc4ccc3n12 | 77.9%
3 | Cc1oc(-c2ccccc2)nc1CN[C@@H]1C[C@@H]2C[C@H]([C@H]1C)C2(C)C | -95.5% (active)

These compounds were tested on SK-MEL-28 melanoma in the same assay as above. Conditions: 10 µM unless noted.

Row | Structure (SMILES) | growth
4 | C=CC(=O)N1CCN(c2ccc3nc4c(nc3c2C(F)(F)F)C(=O)c2ncccc2C4=O)CC1 | 30.5%
5 | O=C(N/N=C/c1ccc(-c2cccc([N+](=O)[O-])c2)s1)c1[nH]c2ccc(Br)cc2c1-c1ccccc1 | 87.6%
6 | CCCCNc1ccc2c3c(cccc13)C(=O)N(NCC(O)COc1ccc3c(C)cc(=O)oc3c1)C2=O (stereo unspecified) | 103%
7 | CC(=O)Nc1cccc(-n2c(COc3ccc(Br)cc3)nc3ccccc32)c1 | 101% and 106%
8 | CC(=O)c1c2c(c3ccc4c5ccccc5ccc4n13)C(=O)c1ccccc1C2=O | 101%
9 | CC1=NN(C2=NC(=O)C(CC(=O)Nc3ccccc3C(F)(F)F)S2)C(c2ccc(N(C)C)cc2)C1 (stereo unspecified) | 42%
10 | Cc1ccc(C2CC(c3ccc(NC(=O)Nc4ccccc4)cc3)=NN2c2ccc(S(C)(=O)=O)cc2)cc1 (stereo unspecified) | -89.4% (active)
11 | O=C(CSc1nc2sc3c(c2c(=O)n1-c1ccc(Cl)cc1)CCCC3)N/N=C/C=C/c1ccccc1 | -80.1% (active)
12 | O=C(COc1ccc(/C=C2/C(=O)Nc3ccc(Cl)cc32)cc1)Nc1ccc(Br)cc1 | -26.7% (active)
13 | CC(C)(C)OC(=O)N1CCC2(CC1)Oc1ccccc1[C@H]1CC(c3ccc(Br)cc3)=NN12 | 113%
14 | N#Cc1c(-c2ccc(F)cc2)nc(SCc2ccc(F)cc2)nc1N1CCNCC1 | -97.6% (active)
15 | Cc1ccc(/C=C/C(=O)c2ccc(S(=O)(=O)NCCNc3nc(N(C)C)nc(N4CCOCC4)n3)cc2)cc1 | 90.7%
16 | ClC(Cn1ncc2c(Nc3cccc(Br)c3)nc(SCCN3CCOCC3)nc21)c1ccc(Br)cc1 (stereo unspecified) | -46.4% (active)
17 | COc1ccc(N=Nc2c(N)nn3c(N)c(C#N)c(-c4ccccc4)nc23)cc1 | 66.6%
18 | Cc1cccc(-c2ccccc2Oc2ccc3nnc(Cl)n3n2)c1 | 107%
19 | CCN1CCN(Cc2ccc(C(=O)Nc3cccc(Nc4ccc5c(OC)cccc5n4)c3)cc2C(F)(F)F)CC1 | -100% (active)
20 | N#CCc1nnc(NC(=O)c2ccc(-n3c(=O)[nH]c4ccccc4c3=O)cc2)s1 | 103%

Row | Structure (SMILES) | growth
21 | COc1cc(NC(=O)CSc2nnc(-c3ccc(-c4nc5ccc(Cl)cc5[nH]4)cc3)o2)cc(OC)c1OC | 49.1%
22 | c1n[nH]cc1-c1nc2ccc3cn[nH]c3c2c2c1CCCC2 | 98.2%
23 | Cc1ccccc1NC(=O)c1cccc(NC(=O)CCl)c1 | 71.1%
24 | COc1ccc(-c2cc(-c3cc(OC)c(OC)c(OC)c3)[nH]c(=O)c2C#N)cc1 | 51.9%
25 | O=C(CSc1nc2c(c(=O)[nH]1)CCCC2)Nc1ccccc1C(=O)O | 112%
26 | N/C(=N\c1nc2ccccc2s1)NC(=O)Nc1ccccc1[N+](=O)[O-] | 51%
27 | FC(F)(F)c1cc2c(Cl)ncnc2n1CCN1CCOCC1 | 74.1%
28 | O=C(NNC(=O)c1ccc(OCc2nc3ccc(Cl)cc3[nH]2)cc1)Nc1ccc(Cl)c(Cl)c1 | 8.8% (active)
29 | Clc1ccc(-c2nc3c4c(-c5ccccc5)c(-c5ccccc5)n(Cc5ccccc5)c4ncn3n2)cc1 | 36.2%
30 | COc1c(B(O)O)cc(F)cc1-c1nc2c(F)cc3[nH]ncc3c2c2c1CCCC2 | 25.7%
31 | C/C(=N\Nc1ccc(C(=O)O)cc1)c1cnn(-c2cc(=O)[nH]c3ccc(C)cc23)c1C | 107%
32 | O=C1Nc2cc(-c3ccc(NS(=O)(=O)c4ccc([N+](=O)[O-])cc4)cc3)ccc2/C1=C/c1ccc[nH]1 | 9.97% (active)
33 | COc1ccc(NC(=O)CSc2nnc(-c3ccc(-c4nc5ccc(Cl)cc5[nH]4)cc3)o2)cc1 | -76% (active)
34 | COc1ccc2[nH]c(O)c(N=Nc3nc(-c4ccc(C#N)cc4)cs3)c2c1 | 68.9%
35 | COc1ccc(-c2nc3ccc(-c4nnc(SCC(=O)Nc5ccc(/C(C)=N\O)cc5)o4)cc3[nH]2)cc1 | -64.6% (active)
36 | CCCCCCCCCCCCCCCCCC(=O)Nc1ccc(OC)cc1 | 110%
